# Data: ChEMBL document CHEMBL5606460, “ASAP - DENV-2 NS2B-NS3 protease fluorescence single point” (2024)
# Among all 2,000 compounds or so, about 110 (5.5%) showed an effect of 50% or more. Only a selection was taken, and strong results are over-represented in it overall.
# Biological target: Genome polyprotein (dengue virus type 2) (UniProt P29990)
# [1] = Thailand/16681/1984, Concentration 25.0 uM, Number of replicates 1.0
smiles,measurement,setting,value
Cc1cc(CO)c2cccc(CC(=O)NC[C@H](C)O)c2n1,inhibition,"Thailand/16681/1984, Concentration 99.9 uM, Number of replicates 2.0, Standard deviation 0.37872079112567497 %",-9.3%
Cc1cc(CO)c2cccc(CC(=O)Nc3ccc(C(=O)O)o3)c2n1,inhibition,"Thailand/16681/1984, Concentration 49.95 uM, Number of replicates 2.0, Standard deviation 0.6719381020899052 %",88.9%
same,inhibition,"Thailand/16681/1984, Concentration 99.9 uM, Number of replicates 2.0, Standard deviation 0.0646782165500299 %",94%
Cc1cc(CO)c2cccc(Nc3ccc(C(=O)O)o3)c2n1,inhibition,"Thailand/16681/1984, Concentration 49.95 uM, Number of replicates 2.0, Standard deviation 2.0261345521834873 %",10.8%
same,inhibition,"Thailand/16681/1984, Concentration 99.9 uM, Number of replicates 2.0, Standard deviation 1.7612979174821286 %",14%
Cc1cc(CO)c2cccc(Cc3cccc(C(=O)Nc4ccc(C(=O)O)o4)c3)c2n1,inhibition,"Thailand/16681/1984, Concentration 49.95 uM, Number of replicates 2.0, Standard deviation 0.4498774840540114 %",35.3%
same,inhibition,"Thailand/16681/1984, Concentration 99.9 uM, Number of replicates 2.0, Standard deviation 0.6611646932609445 %",80.5%
Cc1cc(CO)c2cccc(Cc3ccccc3C(=O)Nc3ccc(C(=O)O)o3)c2n1,inhibition,"Thailand/16681/1984, Concentration 49.95 uM, Number of replicates 2.0, Standard deviation 1.5990008562851066 %",16.8%
same,inhibition,"Thailand/16681/1984, Concentration 99.9 uM, Number of replicates 2.0, Standard deviation 2.1056511568076566 %",34.4%
Cc1cc(CO)c2cccc(Cc3cccc(C(=O)N[C@@H](C)C(N)=O)c3)c2n1,inhibition,"Thailand/16681/1984, Concentration 49.95 uM, Number of replicates 2.0, Standard deviation 0.7962665847500093 %",6.57%
same,inhibition,"Thailand/16681/1984, Concentration 99.9 uM, Number of replicates 2.0, Standard deviation 0.21200201975767785 %",24.1%
O=Cc1ccc(N2CCC(C(=O)Nc3ccccc3Oc3ccccc3)CC2)cc1,inhibition,[1],14.2%
c1ccc2c([C@H]3CCN(Cc4ccon4)C3)c[nH]c2c1,inhibition,"Thailand/16681/1984, Concentration 49.5 uM, Number of replicates 2.0, Standard deviation 1.9476178393933903 %",-2.85%
same,inhibition,"Thailand/16681/1984, Concentration 99.01 uM, Number of replicates 2.0, Standard deviation 2.5164078728535832 %",-2.25%
same,inhibition,"Thailand/16681/1984, Concentration 198.0 uM, Number of replicates 2.0, Standard deviation 2.4110409873352823 %",-1.68%
O=Cc1ccc(N2CCC(C(=O)N3CCN(CCOc4ccccc4)CC3)CC2)cc1,inhibition,[1],11.7%
CC(C)Nc1nc2ccc(C(=O)NCc3cnn(C)c3)cc2[nH]1,inhibition,"Thailand/16681/1984, Concentration 49.5 uM, Number of replicates 2.0, Standard deviation 2.4534347281334856 %",-3.32%
same,inhibition,"Thailand/16681/1984, Concentration 99.01 uM, Number of replicates 2.0, Standard deviation 2.252490861313308 %",-2.73%
same,inhibition,"Thailand/16681/1984, Concentration 198.0 uM, Number of replicates 2.0, Standard deviation 1.9859869815785558 %",-2.52%
N=C(N)NCCC[C@H](NC(=O)[C@H](Cc1ccc(CN)cc1)NC(=O)c1ccccc1)B(O)O,inhibition,"Thailand/16681/1984, Concentration 25.0 uM, Number of replicates 3.0, Standard deviation 0.03506963405710981 %",99.2%
same,inhibition,"Thailand/16681/1984, Concentration 49.5 uM, Number of replicates 2.0, Standard deviation 0.000841588271065532 %",99.2%
same,inhibition,"Thailand/16681/1984, Concentration 49.5 uM, Number of replicates 2.0, Standard deviation 0.023586050776272474 %",99.1%
same,inhibition,"Thailand/16681/1984, Concentration 49.5 uM, Number of replicates 2.0, Standard deviation 0.03248746518177329 %",99.4%
same,inhibition,"Thailand/16681/1984, Concentration 49.5 uM, Number of replicates 2.0, Standard deviation 0.05596562002585788 %",99.3%
same,inhibition,"Thailand/16681/1984, Concentration 49.5 uM, Number of replicates 2.0, Standard deviation 0.06712205941408557 %",99.5%
same,inhibition,"Thailand/16681/1984, Concentration 49.5 uM, Number of replicates 2.0, Standard deviation 0.09040060678362256 %",99.2%
same,inhibition,"Thailand/16681/1984, Concentration 49.5 uM, Number of replicates 2.0, Standard deviation 0.09520737056259301 %",99.3%
same,inhibition,"Thailand/16681/1984, Concentration 49.95 uM, Number of replicates 2.0, Standard deviation 0.47465039008435067 %",97.5%
same,inhibition,"Thailand/16681/1984, Concentration 99.01 uM, Number of replicates 2.0, Standard deviation 0.0013325147625204256 %",99.6%
same,inhibition,"Thailand/16681/1984, Concentration 99.01 uM, Number of replicates 2.0, Standard deviation 0.024875407165917744 %",99.7%
same,inhibition,"Thailand/16681/1984, Concentration 99.01 uM, Number of replicates 2.0, Standard deviation 0.05930499912707304 %",99.8%
same,inhibition,"Thailand/16681/1984, Concentration 99.01 uM, Number of replicates 2.0, Standard deviation 0.0639876825840274 %",99.6%
same,inhibition,"Thailand/16681/1984, Concentration 99.01 uM, Number of replicates 2.0, Standard deviation 0.06968458780354793 %",99.8%
same,inhibition,"Thailand/16681/1984, Concentration 99.01 uM, Number of replicates 2.0, Standard deviation 0.07464240588758142 %",99.5%
same,inhibition,"Thailand/16681/1984, Concentration 99.01 uM, Number of replicates 2.0, Standard deviation 0.12292583554166162 %",99.6%
same,inhibition,"Thailand/16681/1984, Concentration 99.9 uM, Number of replicates 2.0, Standard deviation 0.4080138623651106 %",98.7%
same,inhibition,"Thailand/16681/1984, Concentration 198.0 uM, Number of replicates 2.0, Standard deviation 0.0010358009490037316 %",99.7%
same,inhibition,"Thailand/16681/1984, Concentration 198.0 uM, Number of replicates 2.0, Standard deviation 0.007655216388730705 %",99.8%
same,inhibition,"Thailand/16681/1984, Concentration 198.0 uM, Number of replicates 2.0, Standard deviation 0.011571838727151066 %",99.8%
same,inhibition,"Thailand/16681/1984, Concentration 198.0 uM, Number of replicates 2.0, Standard deviation 0.02492935513201169 %",99.9%
same,inhibition,"Thailand/16681/1984, Concentration 198.0 uM, Number of replicates 2.0, Standard deviation 0.05517797972088629 %",99.9%
same,inhibition,"Thailand/16681/1984, Concentration 198.0 uM, Number of replicates 2.0, Standard deviation 0.06791509451566656 %",99.8%
same,inhibition,"Thailand/16681/1984, Concentration 198.0 uM, Number of replicates 2.0, Standard deviation 0.07632018763310308 %",99.6%
N#Cc1ccc(C[C@H](NC(=O)c2ccccc2)C(=O)NCCCCNC(=N)N)cc1,inhibition,"Thailand/16681/1984, Concentration 49.5 uM, Number of replicates 2.0, Standard deviation 0.6326801671633419 %",-5.12%
same,inhibition,"Thailand/16681/1984, Concentration 99.01 uM, Number of replicates 2.0, Standard deviation 1.2914777248245206 %",-4.14%
same,inhibition,"Thailand/16681/1984, Concentration 198.0 uM, Number of replicates 2.0, Standard deviation 0.45252363179091937 %",-1.98%
NCc1ccc(C[C@H](NC(=O)c2ccccc2)C(=O)Nc2cccc(C(N)=O)c2)cc1,inhibition,"Thailand/16681/1984, Concentration 49.5 uM, Number of replicates 2.0, Standard deviation 0.2094720287352659 %",-3.21%
same,inhibition,"Thailand/16681/1984, Concentration 99.01 uM, Number of replicates 2.0, Standard deviation 1.2712236353041253 %",-1.98%
same,inhibition,"Thailand/16681/1984, Concentration 198.0 uM, Number of replicates 2.0, Standard deviation 0.9103772804850719 %",-0.193%
O=Cc1ccc(N2CCC(C(=O)N3CCN(c4ccnc5cc(Cl)ccc45)CC3)CC2)cc1,inhibition,[1],1.86%
CC(C)CC(=O)N1CCC(NC(=O)C2CCN(c3ccc(C=O)cc3)CC2)CC1,inhibition,[1],14.2%
